Measured values as given in PubChem BioAssay AID618 (Sanford-Burnham Center for Chemical Genomics, 2007).
About 540 (0.62%) of roughly 87,000 compounds were called active. The rule behind the calls is not given here. Only a selection was taken, and actives are over-represented in it overall. Measured potencies and affinities stand elsewhere.

Test: inhibitors of MT1-MMP promoter transcription, cell-based, luciferase reporter, luminescence (AID 618);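 note: actives suppress MT1-MMP promoter-driven transcription so potencies describe inhibitors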
Conditions: MT1-MMP promoter luciferase reporter cells

SMILES	outcome
CC1Cc2ccccc2N1c1nc(C2CC2)nc2c1nnn2Cc1ccccc1 (centres undefined)	inactive
Cc1cccc(CSC2=NCCN2C(=O)c2ccco2)c1	inactive
CCOc1ccc(NC(=O)c2ccncc2)cc1	inactive
CC(C)CNC(=O)CSc1ccc(Cl)cc1	inactive
CCN1C(=O)C(CC(=O)N2CCN(C(c3ccccc3)c3ccccc3)CC2)N(CC)C1=O (centres undefined)	inactive
Cc1cc(C)nc(N2CCCC(C(=O)Nc3ccc4c(c3)OCCO4)C2)n1 (centres undefined)	inactive
COc1ccc(C)cc1NC(=O)CSc1nnc(CC(=O)Nc2ccccc2C)n1C	inactive
COC(=O)c1sc(NC(=O)c2cc3c(s2)CCCC3)nc1C	inactive
O=c1c2ccccc2nc2n1CCCCC2	inactive
CC(=O)c1ccc(NC(=O)C(C)Sc2nnnn2C)cc1 (centres undefined)	inactive
Oc1ccc(Nc2nc(-c3ccc(O)cc3)cs2)cc1	inactive
CC1=C(C(=O)OC(C)C)C(c2cccc(F)c2)N2C(=O)C(C)SC2=N1 (centres undefined)	inactive
Cc1c(NC(=O)c2ccc(=O)oc2)c(=O)n(-c2ccccc2)n1C	inactive
Cn1c(=O)c2c(ncn2CC(=O)N2CCN(c3ccccc3F)CC2)n(C)c1=O	inactive
Fc1ccc(Nc2nc(N3CCOCC3)c3ccccc3n2)cc1	inactive
O=C(Nc1ccc(NC(=O)C2CCCCC2)nc1)c1ccco1	inactive
COc1cccc(Cn2c(NCc3ccccn3)nc3c2c(=O)n(C)c(=O)n3C)c1	inactive
CCCN(CCC)S(=O)(=O)c1cccc(C(=O)Nc2ccc3c(c2)OCO3)c1	inactive
Cc1cc(C(=O)Nc2ccccc2)oc1C	inactive
CCOC(=O)c1ccc(NC(=O)CN2CCN(CCN=CC3=C(O)CC(C)(C)CC3=O)CC2)cc1	inactive
Fc1cccc(-c2cc3nc4c(c(N5CCN(c6cnccn6)CC5)n3n2)CCCC4)c1	inactive
COc1ccccc1/C=N/NC(=O)C1=NNC(c2ccccc2)(c2ccccc2)C1	inactive
Cc1ccc2nc(NC(=O)c3ccc(Cl)s3)sc2c1	inactive
Cc1c(C(N)=O)sc2nc(-c3ccccc3)cn12	inactive

SMILES	outcome
Cc1cccc(NC(=O)c2cc3n(n2)C(C(F)(F)F)CC(c2ccc4c(c2)OCO4)N3)c1 (centres undefined)	inactive
COc1ccc2c(=O)c(-c3nc(C)cs3)coc2c1	active
O=S(=O)(Nc1cccc2c1ccc1cccn12)c1cccs1	inactive
CNc1cc([N+](=O)[O-])ccc1N/C=C/C(=O)c1cccs1	inactive
Cc1ccc(C(=O)NCc2cccs2)cc1S(=O)(=O)N1CCCCC1	inactive
O=C(NNC(=O)c1ccccc1Br)c1ccc(SCC2CCCO2)c([N+](=O)[O-])c1 (centres undefined)	inactive
c1ccc(C2CC(c3ccccc3)n3ncnc3N2)cc1 (centres undefined)	inactive
CCCN1Cc2cccc(C(=O)NCc3ccc4c(c3)OCO4)c2C1=O	inactive
Cc1cc(=O)n2nc(N3CCC(C(=O)NCc4cccnc4)CC3)sc2n1	inactive
O=Cc1ccccc1OCCOc1ccccc1C=O	inactive
CC(C)(C)C(=O)NC1CCN(S(C)(=O)=O)CC1	inactive
COC(=O)c1noc(-c2ccc(C)cc2)n1	inactive
O=S(=O)(Nc1cccc2ncccc12)c1cccs1	active
O=C(CCl)N(c1ccccc1)c1c[nH]c2ccccc12	active
CN(C)CCNC(=O)c1coc(=O)c(Br)c1	inactive
Cc1ccc2oc(-c3cccc(NC(=O)C4CCCO4)c3)nc2c1 (centres undefined)	inactive
COc1ccccc1NC(=O)CSc1nnc(-c2ccc(C)cc2)o1	inactive
COCCN(CC(=O)NCc1ccccc1)C(=O)CCC(=O)Nc1nccs1	inactive
COC(=O)c1ccc(OC)c(CSc2nnc(-c3ccc(C(C)(C)C)cc3)o2)c1	inactive
C=CCNC(=O)C1CCN(c2nc(C)cc(-c3ccccc3)n2)CC1	inactive
Cc1cccn2c(=O)c3cc(C(=O)NCc4ccco4)c(=N)n(CCOCCO)c3nc12	inactive
CCN(C(=O)CN1CCN(c2ccccc2OC)CC1)c1c(N)n(Cc2ccccc2)c(=O)[nH]c1=O	inactive
O=C(COc1ccc(Br)cc1CO)Nc1ccccc1F	inactive
CN(C)c1nc(SCc2ccccc2)nc(N2CCOCC2)n1	inactive

SMILES	outcome
CCOC(=O)N1CCN(C(=O)c2ccc3c(c2)sc2nc(-c4ccccc4)cn23)CC1	inactive
CC(=O)Nc1ccc(SCC(=O)c2cc(C)n(C)c2C)cc1	inactive
Nc1nonc1C(=O)NCCNCc1ccccc1OCc1ccccc1F	inactive
COc1ccc(CNC(=O)[C@H](C)[C@H]2C[C@]2(C)[C@H](NC(=O)OCc2ccccc2)c2ccccc2)cc1OC	inactive
CCSC1=C(C#N)C(c2ccc(C)s2)CC(=O)N1 (centres undefined)	inactive
COc1cccc2cc(-c3cn4ccc(C)cc4n3)c(=O)oc12	inactive
COC(=O)c1ccc(-c2nc3ccc(C)cc3o2)cc1	inactive
COc1ccc(-c2cc3nc4n(c(=O)c3s2)CCC4)cc1	active
CCCCCn1c(N)c(-c2nc3ccccc3s2)c2c([N+](=O)[O-])nn(C)c(=O)c21	inactive
O=C(CCC(=O)c1cccs1)NC(c1ccccc1)c1ccccc1	inactive
CC1=CC(C)(C)N(S(=O)(=O)c2ccc(F)cc2)c2ccc(C)cc21	inactive
O=C(Cn1nc(-c2ccccc2F)ccc1=O)NCc1ccc2c(c1)OCO2	inactive
Cc1ccc(S(=O)(=O)NC2=NCN(C3CCCCC3)CN2)cc1	inactive
COc1cc(C(=O)NCCC2=CCCCC2)cc(OC)c1OC	inactive
CC1CC(C)CN(C(=O)CSc2nnc(-c3ccc(Cl)cc3)o2)C1 (centres undefined)	inactive
Nc1ccc2oc(-c3ccccc3Cl)nc2c1	active
COC(=O)CCS(=O)(=O)c1nc(-c2ccccc2)cc(C(F)(F)F)n1	inactive
O=C(CN1CCN(c2ccccc2)CC1)Nc1c(C(=O)C2CC2)oc2ccccc12	inactive
CCOc1ccccc1NC(=O)Cn1nnc(C(=O)NCc2ccco2)c1N	inactive
Nc1cccc(-c2nc3ccc(N)cc3s2)c1	active
O=c1c2c(nc3cc(-c4ccccc4)[nH]n13)CCC2	inactive
CC(=O)Nc1ccc(NC(=O)c2ccccc2C)cc1	inactive
Cc1ccc2ccc(C3C(=O)c4ccccc4C3=O)nc2c1	inactive
O=C(Nc1ccc(N2CCCCC2)c(C(=O)O)c1)c1ccco1	inactive

SMILES	outcome
CCCCOc1ccccc1C1CC(=O)NC2=C1C(=O)CCC2 (centres undefined)	active
C=CCNc1ncnc2c1cnn2-c1ccc(Cl)cc1	inactive
c1ccc(C2C3=C(CCCC3)Nc3ncnn32)cc1 (centres undefined)	inactive
CCN(CC)CCCNC(=O)c1sc2nc(-c3ccc(F)cc3)cn2c1C	inactive
Cc1nnc(SCCn2c(N3CCN(C)CC3)nc3c2c(=O)n(C)c(=O)n3C)s1	inactive
COc1ccccc1NC(=O)NC(=O)N(C(C)C)S(C)(=O)=O	inactive
COC(=O)c1ccc(C(NC(=O)OCc2ccccc2)/C(F)=C/[C@@H](C)C(=O)NCc2ccc(OC)c(OC)c2)cc1 (some centres undefined)	inactive
Cc1cccc2cc(CN(Cc3cccs3)C3(c4nnnn4C4CCCC4)CCCC3)c(=O)[nH]c12	inactive
Nc1nonc1C(=Nc1ccccc1)NO	inactive
Nc1nonc1C(=O)NCCNCc1cc(Br)ccc1OCc1ccccc1F	active
COc1ccc(NC(=O)CCn2nnc(-c3ccc(C)cc3)n2)cc1OC	inactive
c1c2c(cc3sc(N4CCOCC4)nc13)OCCO2	active
c1cc(-c2nc3cc(Cc4ccc5oc(-c6ccncc6)nc5c4)ccc3o2)ccn1	inactive
O=C1CCC(C(=O)OCc2c(Cl)cccc2Cl)N1 (centres undefined)	inactive
CCN(CC)S(=O)(=O)c1ccc(NC(=O)CN(c2ccc(OC)cc2OC)S(C)(=O)=O)cc1	inactive
O=C(Nc1ccc(N2CCN(C(=O)c3ccco3)CC2)cc1)c1cccc(F)c1	inactive
Cc1nn2cc(-c3ccccc3)nc2[nH]c1=O	inactive
Cc1ccc(-c2cn3nc(C)c(C)nc3n2)cc1	active
COc1ccc(C(=O)NCCC2=CCCCC2)cc1OC	inactive
COCC(C)n1c(C)cc(C(=O)CSc2ccc(NC(C)=O)cc2)c1C (centres undefined)	inactive
COCc1nnc(NC(=O)c2sc3ccccc3c2Cl)s1	inactive
O=S(=O)(Nc1ccccn1)c1ccc(C2CCCCC2)cc1	inactive
O=C(O)CCCc1nc(-c2ccccc2)no1	inactive
COc1cc2c(cc1OC)C1Cc3ccc(OC)c(OC)c3CN1CC2 (centres undefined)	inactive

SMILES	outcome
CC(=O)c1cccc(NC(=O)N2CCCC2C(=O)NCc2ccc(F)cc2)c1 (centres undefined)	inactive
CCC(C)(C)n1nnnc1C(c1cc2ccc(OC)cc2[nH]c1=O)N1CCc2ccccc21 (centres undefined)	inactive
CCOc1ccccc1NC(=O)C1C2C=CC(C2)C1C(=O)O (centres undefined)	inactive
COc1cccc(-c2cc(C(F)(F)F)n3nc(N)nc3n2)c1	inactive
COC(=O)c1ccc(NC(=O)CSc2nncn2C)cc1	inactive
O=C1c2ccccc2C(=O)N1CCOCCN1C(=O)c2ccccc2C1=O	inactive
COCCCNC(=O)CCc1nc2cccnc2n1Cc1ccccc1	inactive
COc1cccc2c1C(=O)c1c(O)c3c(c(O)c1C2=O)C[C@@](O)(C(C)=O)C[C@@H]3O[C@H]1C[C@H](N)[C@H](O)[C@H](C)O1	active
Cn1c(=NC(=O)CN2C(=O)C3CC=CCC3C2=O)sc2ccccc21 (centres undefined)	inactive
CCSC1=C(C#N)C2(CCCCC2)C(C#N)C(=O)N1 (centres undefined)	inactive
CCOC(=O)c1sc(Nc2ccccc2)nc1C	inactive
Cn1c(-c2ccco2)nc2cc3ccccc3cc21	active
COc1ccc(-c2cc3nc4n(c(=O)c3s2)CCOC4)cc1	inactive
COc1ccc2c(c1)sc1nc(-c3ccccc3)cn12	active
COc1ccc(-n2ncc3c(NCc4ccco4)ncnc32)cc1	inactive
O=C(NCC(c1cccs1)N1CCOCC1)c1ccco1 (centres undefined)	inactive
Cc1c(C(=O)OCCOC(C)C)[nH]c2c1C(=O)CC(C)(C)C2	inactive
Cc1ccc2nc(C3CCN(C(=O)NCc4ccccc4)CC3)[nH]c2c1	inactive
C=CCc1cccc(/C=N/n2c(C)nnc2C)c1O	inactive
FC(F)(F)c1cc(-c2ccco2)nc(-n2cnc3ccccc32)n1	inactive
C=CCn1c(=O)c2ccccc2n2c(SCc3csc(-c4ccccc4)n3)nnc12	inactive
COc1cc(C(=O)Nc2cc(C)ccn2)cc(OC)c1OC	inactive
C=COCCn1c(=N)n(CCC)c2ccccc21	inactive
